TDP1 cell noCPT = qHTS for Inhibitors of human tyrosyl-DNA phosphodiesterase 1 (TDP1): qHTS in cells in absence of CPT. DT40 Tdp1-/- hTDP1 cells, no CPT, ATP luminescence, 48 h. Potency, µM (series often up to 46.2 µM), for inactives: top-dose activity change, negative = growth inhibition, usual class: inhibitors. 15% of 420,000 active. AID 686978, 2013; also: potency is read from the fitted curve at half-maximal effect; nearly all actives have a fitted effect of over 55% in size
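Compound effects on proliferation are scored in DT40 Tdp1-/-;hTDP1 cells in the absence of CPT. ATP levels (CellTiter-Glo luminescence) are recorded after a ≥48 hr, 37 °C incubation.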
HT1080NT lethal = kills 2HG-producing HT-1080-NT fibrosarcoma cells | HT-1080-NT fibrosarcoma viability, CellTiter-Glo ATP luminescence, 48 h | Potency, µM (titrated, usually from 46.1 µM), without a hit: at the highest dose activity, negative = less viability, actives largely listed as cytotoxic | 1.6% of 360,000 active;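 also: NT is the 2HG producing partner of a matched IDH1 knockdown line; potency is read from the fitted curve at half-maximal effect; 0% = DMSO-treated cells and -100% = media-only wells without cells; nearly all actives have a fitted effect of over 55% in size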
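Fibrosarcoma NT cells, 750 per well in 5% FBS RPMI, were exposed to compound for 48 hours. Viability: CellTiter-Glo luminescence.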
ALOX12 inh = inhibitors of human 12S-lipoxygenase ALOX12 | P18054 | purified 12hLO, xylenol orange hydroperoxide absorbance | Potency, µM (series often up to 108 µM), without a hit: top-dose activity change, negative = inhibition, actives largely listed as inhibitors | 1.1% of 580,000 active | AID 1671190; also: potency is read from the fitted curve at half-maximal effect
Target sequence (P18054 whole entry, looked up): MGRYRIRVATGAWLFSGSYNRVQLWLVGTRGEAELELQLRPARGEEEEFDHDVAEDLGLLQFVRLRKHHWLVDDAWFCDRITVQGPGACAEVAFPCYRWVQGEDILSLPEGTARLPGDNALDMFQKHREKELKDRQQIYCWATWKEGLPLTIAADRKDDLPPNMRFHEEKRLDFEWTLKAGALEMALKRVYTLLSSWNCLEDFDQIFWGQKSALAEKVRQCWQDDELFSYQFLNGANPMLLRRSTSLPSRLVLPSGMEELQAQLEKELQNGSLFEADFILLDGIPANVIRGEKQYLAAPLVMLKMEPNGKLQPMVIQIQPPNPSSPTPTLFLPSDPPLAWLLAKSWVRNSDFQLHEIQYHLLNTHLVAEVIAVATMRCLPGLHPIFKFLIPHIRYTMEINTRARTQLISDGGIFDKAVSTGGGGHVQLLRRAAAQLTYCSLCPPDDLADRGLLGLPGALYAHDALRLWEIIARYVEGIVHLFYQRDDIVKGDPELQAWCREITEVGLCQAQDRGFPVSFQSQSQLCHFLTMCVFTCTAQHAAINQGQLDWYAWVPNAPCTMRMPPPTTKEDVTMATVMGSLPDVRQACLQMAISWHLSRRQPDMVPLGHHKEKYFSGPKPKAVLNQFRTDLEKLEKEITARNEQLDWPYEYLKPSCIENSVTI
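Purified human 12hLO at 150 nM in 25 mM Hepes, 0.01% Triton X-100, pH 7.0, preincubated 15 min at room temperature with compound. Reaction started with 40 uM arachidonic acid, 30 min at room temperature. Hydroperoxide measured by Fe-xylenol orange, 573/405 nm absorbance ratio.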
IL1B secr inh = inflammasome signaling inhibition, IL-1 beta readout. THP-1 LPS/ATP IL-1B secretion, AlphaLISA, 16 h; active compounds read low. 4.7% of 360,000 active. AID 743279. activity change, % at 57.5 µM; in the data active = activity change below about -50%; inconclusive = mostly about -30% to -49%
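Secreted IL-1B measured by AlphaLISA bead assay after 16 h compound exposure of THP-1 cells; compounds (final up to 57.5 uM) added 1 h before LPS (250 ng/mL) and ATP (1.25 mM) stimulation; lower signal means less secretion.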
DT40 TDP1 CPT = DT40-hTDP1 cell growth loss with CPT; chicken DT40 Tdp1-/-;hTDP1 cells + 20 nM CPT, ATP luminescence, 48 h; 12% of 420,000 active; Potency, µM (top dose mostly 46.2 µM), without a hit: top-dose activity change, negative = growth inhibition, hits mostly inhibitors; AID 686979; also: potency is read from the fitted curve at half-maximal effect; nearly all actives have a fitted effect of over 55% in size
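Cell growth measured by CellTiter-Glo luminescence after a minimum 48 h, 37 C compound exposure with 20 nM CPT in Tdp1-knockout DT40 cells stably expressing hTDP1, seeded 400/well; qHTS titration format.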
HT1080 IDH1KD tx = toxicity to HT-1080 IDH1 knockdown cells (counter line). HT-1080 IDH1 knockdown viability, ATP luminescence, 48 h. Potency, µM (doses to about 46.1 µM), without a hit: top-dose activity, negative = toxicity, most hits filed as cytotoxic. 2% of 360,000 active;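 also: potency is read from the fitted curve at half-maximal effect; 0% = DMSO wells and -100% = cell-free medium wells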
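After a 2 h attachment period, IDH1KD HT-1080 cells took pin-transferred compound for 48 h at 37 °C; ATP-based luminescence after 10 min room-temperature reagent incubation reported viability.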
* = called active by the depositor; ? = inconclusive; · = no result given; ! = not confirmed by another sample; [ ] = another dose, or the depositor's remark. The entries come from a sample that favours hits as a whole. Unless noted, calls follow the shape of the dose curve; as a rule, active = well fitted curve in the direction sought with a large enough effect; inconclusive = small, poorly fitted or top-dose-only effect, or another doubt; inactive = no such curve, though single readings can be large; an effect the other way counts as inactive or inconclusive. Unless noted, % is scaled to controls: 0 for no effect and ±100 for the full control effect.

SMILES	TDP1 cell noCPT	HT1080NT lethal	ALOX12 inh	IL1B secr inh	DT40 TDP1 CPT	HT1080 IDH1KD tx
Oc1ccc(/C=C/c2ccc3cccc(O)c3n2)cc1Br	?	?	?	38	?	-20%
COc1ccc2cc3cc(C(=O)NCc4ccc5c(c4)OCO5)oc3nc2c1	-27%	6%	?	-20	-6%	1%
O=C(O)c1ccc(NC(=O)c2cn(-c3ccccc3)nc2-c2ccc(F)cc2)cc1	?	-9%	-12%	21	?	-1%
CCc1nnc([C@@H]2CC(F)(F)CN2C(=O)Cn2cccn2)o1	·	·	4%	·	·	·
Cc1nn(C)c(C)c1N1C(=O)c2cccc3c(N)ccc(c23)C1=O	-10%	10%	-29%	3	-26%	5%
O=C(CCc1ncc(-c2ccccc2)o1)Nc1nccs1	·	·	-6%	·	·	·
CSc1nc2sc3c(c2c(=O)n1C1CCCCC1)CCN(C)C3	?	6%	64%	-4	-9%	9%
COc1ccc2c(CN(C)CCOc3cc(C)cc(C)c3)cc(=O)oc2c1	·	·	61%	·	·	·
Cc1ccc(Sc2csc(-c3ccccc3)n2)cc1	·	·	34%	·	·	·
Cc1ccc2c(n1)N(C)[C@H](CO)CCN(Cc1ccc(C(F)(F)F)cc1)C2	·	·	7%[176 µM]	·	·	·
CN(C)S(=O)(=O)c1ccc(Cl)c(NC(=O)CN2CCc3ccccc3C2)c1	21µM*	-15%	11%	-16	18µM*	-6%
CCc1ccccc1NC(=S)NCCSc1ccc(Cl)cc1	?	-19%	50µM*	-98*	?	?
Cc1cc(/C=N/Nc2ccc([N+](=O)[O-])cn2)c(C)n1-c1ccccc1	?	3%	0%	7	18µM*	5%
COC(=O)[C@H]1C[C@H](OC(=O)Nc2cccs2)[C@@]2(O)CN(S(=O)(=O)c3ccc(C)cc3)CC2[C@H]1C(=O)OC (stereo partly drawn)	?	-7%	?	-56*	?	5%
O=C(NCCc1ccccc1)c1nn(-c2ccccc2Cl)nc1CO	13µM*	·	-20%	·	12µM*	·
COc1ccc(C(=O)Nc2nnc(C3=COCCO3)o2)cc1	-11%	-11%	0%	11	-26%	-1%
Cn1cc(C(=O)N/N=C/C(Br)=C/c2ccccc2)ccc1=O	2.3µM*	21µM*	0%	?	3.3µM*	?
COc1ccccc1N1CCN(C(=O)c2sc3ncn(CC(=O)N4CCC(C)CC4)c(=O)c3c2C)CC1	1.8µM*	-22%	-8%	19	?	-13%
CNCc1nc2ccccc2[nH]1	15%	1%	-2%	18	-17%	0%
Oc1ccccc1-c1nc(NC2CCCC2)c2ccccc2n1	-24%	?	0%	-12	2%	?
Cc1ccc(CN2C(=O)c3ccccc3C2c2nnnn2-c2c(C)cccc2C)cc1 (stereo not drawn)	29µM*	-6%	-11%	-8	?	-21%
COCCNC(=O)c1cccc(Nc2nc(-c3ccccc3)c3cc(Cl)ccc3n2)c1	9.2µM*	-23%	-29%	-52*	15µM*	?
Cn1cccc1CC(=O)N/N=C/c1ccc(Cl)c([N+](=O)[O-])c1	-25%	-8%	-7%	-90*	-16%	1%
COc1ccc(Nc2nnc(SCC(=O)N(CC(C)C)C3CCS(=O)(=O)C3)s2)cc1 (stereo not drawn)	18µM*	-18%	?	-20	?	-8%
COc1cccc2c(=O)c3c(cnn3C)n(C)c12	?	-3%	0%	-54*	-10%	-8%
SMILES	TDP1 cell noCPT	HT1080NT lethal	ALOX12 inh	IL1B secr inh	DT40 TDP1 CPT	HT1080 IDH1KD tx
O=[N+]([O-])c1ccc2[nH]c(O)c(N=NC(=S)NCC3CCCO3)c2c1 (stereo not drawn)	15µM*	3%	0%	9	?	5%
CCOCCCNC(=S)N1CCCN(c2nc3cc(C)ccc3cc2C#N)CC1	3%	?	-9%	12	-9%	7%
Cc1cccc(OCCSc2nc3ncnc(N)c3[nH]2)c1	-27%	0%	-6%	5	?	-11%
CC(C)c1onc(C(=O)Nc2ccc3c(c2)OCO3)c1[N+](=O)[O-]	18µM*	-4%	·	-21	?	0%
NC(Cc1ccc(F)cc1)c1csc(Nc2ccc(C(F)(F)F)cn2)n1 (stereo not drawn)	9.2µM*	?	?	-55*	13µM*	?
Cc1nc(-c2c3n(c(=O)n(CC(=O)Nc4ccc(F)c(Cl)c4)c2=O)CCCC3)no1	·	·	17%	·	·	·
CN1/C(=C\C(=O)COC(=O)c2nccnc2N)C(C)(C)c2ccccc21	?	-3%	-2%	6	?	1%
CC(=O)NC(CC(=O)NCCN1C(=O)S/C(=C\c2ccccc2)C1=O)c1ccccc1 (stereo not drawn)	?	-1%	7%	-21	21µM*	3%
N#CCCCOC(=O)c1cc(-c2cccs2)nc2ccccc12	·	·	-1%	·	·	·
Cc1cc(Br)cc2c1N(Cc1ccccc1OC(C)C)C(=O)C2=O	4.1µM*	·	4.5µM*!	·	21µM*	·
CC1Cc2nc(SCC(=O)N3CCCCC3)n(-c3ccc(F)cc3)c(=O)c2S1 (stereo not drawn)	·	·	-1%	·	·	·
CN(/N=C\c1ccc(O)c(O)c1)c1nc(-c2ccccc2)cc(-c2ccccc2)n1	1.5µM*	?	?	-61*	0.82µM*	?
CCN(CC)S(=O)(=O)c1ccc2c(c1)c(=O)c(C(=O)NCCCN(C)c1ccccc1)cn2C	?	-4%	-26%	-6	-26%	-13%
O=C(NC1CCCCC1)C1CN(S(=O)(=O)c2ccc(F)cc2F)CC12CCOCC2 (stereo not drawn)	·	·	16%	·	·	·
Cn1cc([N+](=O)[O-])c(C(=O)Nc2cc(Oc3ccccc3)cc([N+](=O)[O-])c2)n1	-24%	18µM*	-21%	-15	-9%	6.5µM*
CC(=O)Oc1ccc(N2C(=O)c3cccc4c([N+](=O)[O-])ccc(c34)C2=O)cc1	5.8µM*	-4%	?	?	3.7µM*	-11%
CCNC(=O)c1ccc(CSc2nc3cccnc3n2Cc2ccc(OC)cc2)cc1	?	·	-13%	·	?	·
Cc1ccc(-c2nnc(CSc3nnc(COc4ccccc4)n3-c3ccccc3)o2)cc1	?	-22%	0%	4	?	?
COc1ccc(/C=N/NC(=O)c2ccoc2C)cc1OC	-4%	28%	4%	5	-6%	29%
